Molecules are shown by their SMILES. Inconclusive results are not listed. Activity calls are given as the source filed them. The calls were made as follows: active = hit-call score of the fitted dose curve at least 0.9, where 1 is the maximum; inconclusive = response in the unintended direction; inactive = score below 0.9.

For this experiment, the target named is Ratio of Nucleoli Translocation and Cytoplasm, AR (gene 367) (UniProt P10275). The experiment in a line: UPITT_HCI_U2OS_AR_TIF2_Nucleoli_Cytoplasm_Ratio_Agonist: University of Pittsburgh U2OS Androgen Receptor-Transcriptional Intermediary Factor 2 (AR-TIF2) Agonism High Content Imaging Assay for Ratio of Nucleoli Translocation and Cytoplasm (AID 2284000).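 Also: hits raise the red nucleolar to cytoplasm ratio above vehicle.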 An excerpt: UPITT_AR_TIF2_PPIB is a cell-based, high-content imaging assay that uses U2OS, a human osteosarcoma cell line, expressing a human androgen receptor fused to red fluorescent protein and the coactivator TIF2 fused to green fluorescent protein. UPITT_HCI_U2OS_AR_TIF2_Nucleoli_Cytoplasm_Ratio_Agonist is one of four assay components measured from the UPITT_AR_TIF2_PPIB assay. It is designed to make measurements of the ratio of red fluorescence localized in the nucleolar region of the cell nucleus to red fluorescence localized in the cytoplasm as detected with high-content fluorescent imaging.Data from the assay component UPITT_HCI_U2OS_AR_TIF2_Nucleoli_Cytoplasm_Ratio_Agonist was analyzed into 1 assay endpoint. This assay endpoint, UPITT_HCI_U2OS_AR_TIF2_Nucleoli_Cytoplasm_Ratio_Agonist, was analyzed in the positive analysis fitting direction relative to DMSO as the baseline of activity. Using a type of binding reporter, measures of receptor for gain-of-signal activity can be used to understand the binding at the pathway-level as it relates to the gene AR.
Sequence of Ratio of Nucleoli Translocation and Cytoplasm, AR (gene 367) (P10275 whole entry, looked up, the tested form may be a part): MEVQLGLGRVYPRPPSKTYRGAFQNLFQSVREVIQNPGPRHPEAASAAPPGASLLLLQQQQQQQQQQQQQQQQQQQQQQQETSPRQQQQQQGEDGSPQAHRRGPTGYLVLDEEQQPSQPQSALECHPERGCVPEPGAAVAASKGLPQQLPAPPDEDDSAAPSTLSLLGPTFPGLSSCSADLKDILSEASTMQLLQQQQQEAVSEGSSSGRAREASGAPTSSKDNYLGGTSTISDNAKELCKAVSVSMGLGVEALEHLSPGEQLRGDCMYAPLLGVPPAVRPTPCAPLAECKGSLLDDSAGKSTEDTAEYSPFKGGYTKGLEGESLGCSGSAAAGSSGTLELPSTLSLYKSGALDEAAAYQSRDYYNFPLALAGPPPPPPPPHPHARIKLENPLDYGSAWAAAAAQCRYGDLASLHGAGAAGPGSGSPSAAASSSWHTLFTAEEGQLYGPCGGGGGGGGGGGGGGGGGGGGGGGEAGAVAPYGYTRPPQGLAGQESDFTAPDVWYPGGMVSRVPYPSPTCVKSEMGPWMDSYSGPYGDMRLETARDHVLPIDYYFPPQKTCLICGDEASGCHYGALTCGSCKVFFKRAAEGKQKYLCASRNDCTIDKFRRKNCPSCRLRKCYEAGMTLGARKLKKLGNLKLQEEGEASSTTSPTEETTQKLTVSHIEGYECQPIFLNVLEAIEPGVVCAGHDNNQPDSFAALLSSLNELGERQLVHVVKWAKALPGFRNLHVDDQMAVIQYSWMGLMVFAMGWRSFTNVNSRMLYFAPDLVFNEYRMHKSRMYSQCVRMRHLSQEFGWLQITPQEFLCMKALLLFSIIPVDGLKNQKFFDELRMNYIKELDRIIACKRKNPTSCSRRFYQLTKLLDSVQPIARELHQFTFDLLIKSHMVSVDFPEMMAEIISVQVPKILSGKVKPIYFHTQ
Daughter plates containing 2 uL of 10 mM compounds in DMSO were prepared and replicated from the 384-well Library of Pharmacologically Active Compounds (LOPAC) master plates using the Bravo outfitted with a 384-well transfer head. Aluminum adhesive plate seals were applied with an Abgene Seal-IT 100 (Rochester, NY) plate sealer, and the plates were stored at -20 C in a Matrical MatriMinistore (Spokane, WA) automated compound storage and retrieval system. For screening, LOPAC daughter plates were withdrawn from -20C storage, thawed to ambient temperature, centrifuged 1-2 min at 50 g, and the plate seals were removed before the transfer of 98 uL of serum-free tissue culture medium (SFM) into wells using the BioTek Microflo liquid handler (BioTek, Winooski, VT) to generate a 200 uM intermediate stock concentration of library compounds (2.0% DMSO). The diluted compounds were mixed by repeated aspiration and dispensation using a 384-well P30 dispensing head on the Evolution P3 (EP3) liquid handling platform (PerkinElmer, Waltham, MA) and then 5 uL of diluted compounds was transferred to the wells of assay plates. In the LOPAC screen, compounds were individually tested at a final concentration of 20 uM (0.2% DMSO). After the diluted compounds had been transferred from the daughter plates to the primary HCS assay plates, aluminum adhesive plate seals were applied and the diluted daughter plates were stored frozen at -20C. To confirm active compounds identified in the primary screen, we withdrew the LOPAC daughter plates containing the 200 uM intermediate concentration of library compounds (2.0% DMSO) from -20C storage, thawed them to ambient temperature, centrifuged them for 1-2 min at 50 g, and removed the plate seals. A work list was generated to direct the Multiprobe Janus liquid handling platform (PerkinElmer) to cherry pick 75 uL from the wells of the diluted daughter plates that were flagged active in the primary screen and to reformat these into a 384-well plate hit confirmation daughter plate. Five microliters of primary HCS active compounds was then transferred into triplicate wells of assay plates using a 384-well P30 dispensing head on the Evolution P3 (EP3) liquid handling platform (PerkinElmer). […] Daughter plates containing 2 uL of the serially diluted compounds in DMSO were prepared and replicated from the 384-well serial dilution master plates using the Bravo outfitted with a 384-well transfer head. Aluminum adhesive plate seals were applied and plates were stored at -20C. For testing in the bioassays, daughter plates were withdrawn from -20C storage, thawed to ambient temperature, centrifuged for 1-2 min at 50 g, and the plate seals were removed before the transfer of 38 uL of SFM into wells using the BioTek Microflo liquid handler (BioTek) to generate an intermediate stock concentration of library compounds ranging from 1.95 to 500 uM (5.0% DMSO). […]
For the compound `CCCCNC(=O)n1c(NC(=O)OC)nc2ccccc21`, the outcome was inactive. Take `N#CC(CCc1ccc(Cl)cc1)(Cn1cncn1)c1ccccc1` (stereo not given): the result was inactive. Same read-out and setting: the same measure for `N#Cc1cc(Br)c(O)c(Br)c1`: “inactive”.

With `CCCC1COC(Cn2cncn2)(c2ccc(Cl)cc2Cl)O1` (stereo not given), the AC50 is 89.2 µM (active). Same read-out and setting: in the case of `CS/C(C)=N/OC(=O)N(C)SN(C)C(=O)O/N=C(\C)SC` it was 84.1 µM (active). As for `CCOC(=O)CC(SP(=S)(OC)OC)C(=O)OCC` (stereo not given), the result was inactive. For `O=C(Nc1ccccc1)Nc1ccnc(Cl)c1`, the outcome was inactive. Same read-out and setting: the same measure for `N#Cc1nn(-c2c(Cl)cc(C(F)(F)F)cc2Cl)c(N)c1S(=O)C(F)(F)F` (stereo not given): “inactive”. On the same count and under the same terms, the same measure for `Cc1cc(Cl)ccc1OCC(=O)O`: “inactive”; for `CC(C)Oc1cc(-n2nc(C(C)(C)C)oc2=O)c(Cl)cc1Cl`: “inactive”.

The term AC50 denotes the concentration giving half of the maximal activity seen.

The values above are taken from PubChem BioAssay (EPA / NIEHS).
